Results from article PMC6919601, “Identification of Plasmodium dipeptidyl aminopeptidase allosteric inhibitors by high throughput screening” (PLoS ONE, 2019).
The campaign covered roughly 110,000 compounds. About 230 (0.21%) showed an effect of 50% or more. The sample as a whole holds a higher share of strong results than the screen did.

target: DPAP1 (Plasmodium falciparum, UniProt Q8IIJ9); assay: primary screen, percent inhibition; read by cleavage of a fluorogenic dipeptide substrate; higher = more effect of the substance; set-up: species or system P. falciparum D10 trophozoite lysates; single well
Sequence (Q8IIJ9 whole entry, looked up): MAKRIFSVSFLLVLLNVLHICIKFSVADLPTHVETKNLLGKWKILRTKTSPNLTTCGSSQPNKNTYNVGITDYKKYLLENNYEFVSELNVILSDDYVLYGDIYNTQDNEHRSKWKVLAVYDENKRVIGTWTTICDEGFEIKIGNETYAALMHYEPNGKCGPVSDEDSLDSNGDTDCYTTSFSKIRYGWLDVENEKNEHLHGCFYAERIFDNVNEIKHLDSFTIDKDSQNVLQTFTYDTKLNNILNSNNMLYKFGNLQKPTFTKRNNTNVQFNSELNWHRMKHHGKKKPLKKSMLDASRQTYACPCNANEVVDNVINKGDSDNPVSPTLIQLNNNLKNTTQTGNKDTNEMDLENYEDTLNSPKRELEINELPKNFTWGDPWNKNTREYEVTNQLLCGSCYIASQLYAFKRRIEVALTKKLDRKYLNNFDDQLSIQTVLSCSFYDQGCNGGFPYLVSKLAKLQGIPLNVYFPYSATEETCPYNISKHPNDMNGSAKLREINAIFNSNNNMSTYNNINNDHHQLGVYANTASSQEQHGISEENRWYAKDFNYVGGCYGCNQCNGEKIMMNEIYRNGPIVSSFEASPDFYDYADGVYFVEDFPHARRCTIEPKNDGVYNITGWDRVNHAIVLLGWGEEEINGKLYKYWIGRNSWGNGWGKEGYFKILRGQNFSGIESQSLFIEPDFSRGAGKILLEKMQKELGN
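Note: 30 min substrate incubation versus DMSO and 10 µM JCP410 controls.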

SMILES | % Inhibition @ 10 uM [%]
Cc1ccc2nc(O)c3cc(C(=O)NCCc4ccsc4)sc3c2c1 | 1.72
COc1ccc(S(=O)(=O)N2CCSC2c2ccccc2)cc1 (stereo not drawn) | 3.19
CC(C)Oc1ccc(-c2cc(C(=O)NCCCN3CCOCC3)c3ccccc3n2)cc1 | -12.3
C=CC/N=C/C1=C(O)CC(C)(C)CC1=O | -3.06
CC1C(C#N)=C(SCc2ccccc2)N=C2CC(C)(C)CC(O)=C21 (stereo not drawn) | 55.4
c1ccc2c(Cc3nn[nH]n3)c[nH]c2c1 | 85
Cc1ccc2c(c1)c1c3n2CCN(Cc2ccccc2)C3CCC1 (stereo not drawn) | 1.26
CC1CC2(C)CC(C(=O)O2)C1C(=O)O (stereo not drawn) | -1.76
Cc1cc(Br)ccc1OCC(=O)O/N=C(\N)c1cccnc1 | -6.94
CN(C)c1ccc(NC(=O)NC2CCCCC2)cc1 | -12.2
C=CCc1cc(/C=C2/NC(=O)N(Cc3ccccc3F)C2=O)cc(OC)c1O | -2.63
CN1CCN(S(=O)(=O)c2ccccc2)CC1 | -0.127
CN1CSC2=C(C#N)C(c3ccc(Br)cc3)CC(=O)N2C1 (stereo not drawn) | 43.4
O=c1c2c3c(sc2[nH]c(=S)n1C1CCCCC1)CCCC3 | 9.26
CCC1(C)CC(=O)c2c(ccc3oc(C(=O)NCc4ccco4)c(C)c23)O1 (stereo not drawn) | -2.17
c1ccc2c(c1)OCC(c1nnc3sc(-c4ccncc4)nn13)O2 (stereo not drawn) | 2.68
CCSc1nc(-c2cccs2)cc(C(F)(F)F)c1C#N | 82.6
O=C(Nc1ccc(F)c(Cl)c1)c1cc2nc(C(F)F)cc(C(F)F)n2n1 | -8.02
c1ccc(-c2csc(NCc3ccco3)n2)cc1 | -0.178
CSC1=C(C#N)C2(CCCCC2)C(C#N)C(=O)N1 (stereo not drawn) | -0.736
COc1ccccc1-c1coc2cc(OCC(=O)O)ccc2c1=O | -1.92
COc1ccc2c(c1)cc1c(=O)n(CC(=O)NCc3cccc(OC)c3OC)nc(C)n12 | 99.1

SMILES | % Inhibition @ 10 uM [%]
COc1ccc(C(=O)CCN(C)CC(=O)O)cc1 | 55.8
CCCCOC1CS(=O)(=O)CC1OCCCC (stereo not drawn) | -5.28
O=C(CCC1CCCCC1)NC1(C(F)(F)F)NC(=O)N(Cc2ccccc2)C1=O (stereo not drawn) | -3.33
N#CC1=C2SCN(C3CCCC3)CN2C(=O)CC1c1cccs1 (stereo not drawn) | 48.2
O=C1NC(=S)NC(=O)C1=Cc1ccccc1OCCO | -6.17
Cc1cc(C)c(C)c(C2C(C#N)=C(N)SC(N)=C2C#N)c1C | 4.22
CCN(CC)CCCNc1cnnc2c(Cl)cccc12 | -4.4
O=C(Nc1nc(-c2ccc(Br)cc2)cs1)c1ccco1 | -2.99
CCOC(=O)C1=NNC2C(=O)N(c3ccc(F)cc3)C(=O)C12 (stereo not drawn) | -5.48
Cc1ccc(-c2nn3c(CC#N)nnc3c3ccccc23)cc1 | 6.38
CCOC(=O)/C=C(\C)N1N=C2c3ccc(OC)cc3CCC2C1c1ccc(OC)cc1 (stereo not drawn) | 60.6
COc1ccc(-c2cc(-c3ccc(OC)cc3)c3c(N)c(C(N)=O)sc3n2)cc1 | 19.8
Nn1c(S)nnc1-c1ccccc1 | 1.63
Cc1nc2c(C(=O)n3ccnc3)cnn2c(C)c1Cc1ccccc1Cl | -0.406
Cc1ccc(C(=O)NCc2nnc(SCC(=O)Nc3nccs3)n2-c2ccccc2)cc1C | -4.97
COc1ccccc1-c1nnc2sc(/C=C/c3ccccc3)nn12 | 6.01
COc1cc(/C=C2/NC(=O)N(Cc3ccccc3F)C2=O)cc(Cl)c1O | -1.28
Cc1sc2[nH]c(=S)n(-c3ccccc3)c(=O)c2c1C | 72.2
Cc1ccc(CNC(=O)c2noc3c2COc2ccccc2-3)cc1 | 72.8
COc1ccc(C2=N/C(=C\c3cccs3)C(=O)O2)cc1 | 11.6
Cc1cccc(-n2c(C)cc(/C=C3\C(=N)N4N=C(S(C)(=O)=O)SC4=NC3=O)c2C)c1 | 52.6
COc1ccc(C(=O)/C=C/c2ccco2)cc1 | 60.2

SMILES | % Inhibition @ 10 uM [%]
N#CC1=C(S)NC(=O)C(C#N)C12CCCCC2 (stereo not drawn) | 57.8
CCCCN(C)C(=O)C1c2ccccc2C(=O)N(CCOC)C1c1c[nH]c2ccccc12 (stereo not drawn) | 5.62
COc1cc(NC(=O)C(C)Oc2ccccc2)cc(OC)c1 (stereo not drawn) | -2.8
COc1ccc(C(=O)CCN(C)C)cc1 | 3.82
COc1ccc(-c2noc(CCC(=O)NCc3ccc(F)cc3Cl)n2)cc1 | 60.3
CCN1C(=O)C(=CNc2ccc3c(c2)-c2ccccc2C3)C(=O)N(CC)C1=O | -0.996
CCOc1ccc2c3c(c(=O)oc2c1)CCC3 | -3.38
CCCNS(=O)(=O)c1cc(-c2cc(C)no2)ccc1OC | -8.89
Cc1ccc2nc3c(O)n(C)cnc-3c2c1 | 5.06
COc1ccccc1/C=C/c1nn2c(C3COc4ccccc4O3)nnc2s1 (stereo not drawn) | 50.2
Cc1cc2nnc(SCC(=O)O)n2c2ccccc12 | -2.19
N#CC1=C2SCN(C3CCCC3)CN2C(=O)CC1c1ccc(Cl)cc1 (stereo not drawn) | 55.3
CC(=O)N/C(=C\c1ccccc1)C(=O)Nc1ccc(Cl)cc1 | -6.99
CC(=O)c1ccc(N2CCN(Cc3ccc(C)cc3C)CC2)cc1 | -5.11
Cc1ccc(C2CC(=O)N3CN(Cc4cccnc4)CSC3=C2C#N)cc1 (stereo not drawn) | 43.8
O=C(CCN1C(=O)C2C3C=CC(C3)C2C1=O)Nc1cccnc1 (stereo not drawn) | -0.551
CCCCC(=O)Nc1c(-c2ccccc2)nc2ccccn12 | -3.19
OC(COc1ccccc1Cl)CN1CCN(CC(O)COc2ccccc2Cl)CC1 (stereo not drawn) | 0.131
CC(C)(C)c1ccc(C(CC(=O)O)NS(=O)(=O)Cc2ccccc2)cc1 (stereo not drawn) | 2.72
CCc1ccc(NC(=O)C2CCN(S(=O)(=O)c3cc(Cl)ccc3Cl)CC2)cc1 | -4.06
CCOc1ccc(C(=O)CCN(C)CC(=O)O)cc1 | 89.9
O=C(NCc1ccco1)c1ccc(CN2CC(=O)N3CCCCC3C2=O)cc1 (stereo not drawn) | 3.7
